This is an account of results in the supplement of paper PMC10681739.
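Further: Full-length recombinant human ETS1 or RUNX1 bound to double-stranded 36-bp genomic probes on microarrays, detected by protein-specific primary antibody and Alexa488 secondary, spot fluorescence as median of four replicate spots.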

RUNX1, sequence (Q01196 whole entry): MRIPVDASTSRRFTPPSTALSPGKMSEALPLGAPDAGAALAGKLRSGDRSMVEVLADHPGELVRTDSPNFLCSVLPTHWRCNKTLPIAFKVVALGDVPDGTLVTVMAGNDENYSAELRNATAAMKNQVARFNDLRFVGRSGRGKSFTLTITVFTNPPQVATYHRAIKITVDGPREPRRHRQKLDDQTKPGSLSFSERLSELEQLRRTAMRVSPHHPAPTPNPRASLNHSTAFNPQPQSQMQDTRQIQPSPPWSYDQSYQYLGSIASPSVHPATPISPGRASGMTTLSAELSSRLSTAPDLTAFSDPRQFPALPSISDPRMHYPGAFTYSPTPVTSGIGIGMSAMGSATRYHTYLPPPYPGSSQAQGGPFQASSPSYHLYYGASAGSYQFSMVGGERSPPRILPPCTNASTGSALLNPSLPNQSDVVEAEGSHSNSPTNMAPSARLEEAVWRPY

This assay has as its target RUNX1 (UniProt Q01196). In words: RUNX1 binding intensity (PBM fluorescence) in presence of ETS1, normalised to RUNX1-only experiment (arbitrary fluorescence units); higher = stronger binding. The following applies: RUNX1 concentration 2 nM; ETS1 concentration 25 nM. How it is done:
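Cooperative gcPBM on 36-bp genomic probes with neighbouring ETS1 and RUNX1 sites. Recombinant human RUNX1 (2 nM) was incubated alone or with ETS1 (25 nM) and detected with anti-RUNX1 antibody plus Alexa488 secondary. Values are medians over 4 replicate spots; the RUNX1+ETS1 data were normalised to the RUNX1-only data. The probes sit in constant array flanks that are not printed.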
As to TACTTCTTCCTGGCAGAGACCGGGAGTGCGGTCCGC, the RUNX1 binding intensity was found to be 920.
For the sequence TCGCTTCCGGTGTCGGTTACAGACTGTGGTTGCCAT, the RUNX1 binding intensity amounted to 3330.
Consider TCTCTATGGTTTCCGTTGGGTGTGTGGTTTTTTTGT, for which the RUNX1 binding intensity amounted to 2050.
As to AACAGAGACCCGGAAGTTGTGGGACGAAGCCAGGAC, the RUNX1 binding intensity is 1260.
In the case of TGCACCCGCCACTTCCGCATCGAACCGCCGCTTCAA, the RUNX1 binding intensity turned out to be 3470.
The value for TCTTGCCCGGGTCGGAAATGGTGGTCACGAGCGCTT was 991; that for GGCGGCTTCCGGGATCTGCCTGGCGGTTGCTTTGTC was 2140; that for GTCCCCGTAACAGGATGTGGTGAGCTGTTATACCAC was 4520.
On to GGCAAACAGGAAACACTCCCAGGGCTGTGGGCTCCT, for which the RUNX1 binding intensity was 1150.
As for CAGTGGCTAAGGATCCGGTGTTGCGGTGATACATGA, the RUNX1 binding intensity turned out to be 1280.
For the sequence TTTACAGGAAATATCCAGAACAGGTAAACCCACAGA, the RUNX1 binding intensity is 926.
As for GGCCGACGGGAAGTGTAGTCCGGCCTGCGGTCCGGG, the RUNX1 binding intensity was determined as 1050.
On to GTGCCCCGGACCTACGGATACCACACACAGACAGGC, for which the RUNX1 binding intensity is 869.
The value for TGGGGGATGGCAGCAGGATGTGGTTATCTCAGAAAG was 1940.
In the case of TGGTGCCAAACATCCGCTAGCCACAGAAAAACCGAC, the RUNX1 binding intensity was 1640.
The value for AGAACAAAACAGGAAATAGTGGTTTGCAAAAATATA was 1730; that for CCTGACTTCCTCCTCCCCCTCCCGCCACAATTCCGC was 2880; that for GATGCTTGTTCAGGATGCGGTTTCTTGCAGCAAGTT was 5090.
Turning to GAGCTGCTCCGGAAGGGTGGTGTGTGGTCAACCTTG, the RUNX1 binding intensity came out at 1050.
As for GCAACAGCGATCCCCGGAAACCACAAGGCGAGATGT, the RUNX1 binding intensity came out at 2790.
Turning to CCGCGCCGCTTCCTCCAGACACCGCAAGGGGGTGCT, the RUNX1 binding intensity was 1660.
Regarding ACCAGCAACGGAAATCAGATCTCTTGTGGTTATTAT, the RUNX1 binding intensity was determined as 1680.
Take TTGAGGGGAAGGGGAGGAAGTGGTCATTGGAACTTG: the RUNX1 binding intensity was determined as 990.
The value for CGGTGGCTTCCGGCCCATGGCGGTGGTTGGTGACTC was 1840; that for TGAGTCACAGAGACAGGATGTGGTGCAGGGGGTATT was 1030; that for CTCTGCCCGCTTCCGCTGGCGGTACCTCAGAGCCGC was 4710.
Take CAAAGTGATGGGGGAAATGGTTGTGGTTTTGGGTGG: the RUNX1 binding intensity was 1500.
On to TTTTTTCCGCCTGTAGGGTCACATTGTGGTTGATTG, for which the RUNX1 binding intensity is 1790.
On to GGCTGTGCTTCAGGATGTGGTAATGCTTGGGAGGCG, for which the RUNX1 binding intensity worked out at 1360.
On to GGACTCTGGCAGGAAGCTGTTTGTGGTTGTCACACC, for which the RUNX1 binding intensity was found to be 1150.
As to CCCAGCCGAGGGAGGAAGCCTGCGGTCACTGCCATC, the RUNX1 binding intensity is 3190.
Take GAGGCAGGCGGATGTCAGTGTGGTTAGAGCACAGTG: the RUNX1 binding intensity was 1960.
As to GCAACTGAACAGGAAACTAAAAAACCACAACACTTA, the RUNX1 binding intensity is 7890.
The value for CTCATCAGTCATCCGGCTGGACCGCAGGAGCTCTCC was 1570; that for GCGGGGCGCAGGAAGCGGGGCGAAACCACTGTTGGC was 1010.
As to ACTTACTTCCCGACGTCACAGCCACCGAAACCACAG, the RUNX1 binding intensity was 2090.
Take GCCCCGGAAGCTCCTTAAGGAGGACCGTGTGGGTTT: the RUNX1 binding intensity stood at 944.
On to GAGGGAGCAGTTCCGGGTGCGGTGCGCGCCAGGGGC, for which the RUNX1 binding intensity worked out at 2060.
The value for GGGCATGGTGGCTTCCGACCGCGGGGACCCCGAGAG was 956; that for ACAGTCGCACCGGAAGCTGCCCGCGGTGTTGACACA was 1360.
